# Source: the supplement of paper PMC8728848
# Shown is part of a subset that was picked to be rich in the strongest signals.
# What was measured:
# Test in all cases: glycan array binding signal (z-score within array); higher = stronger binding
# Conditions in all cases: glycan notation: IUPAC condensed, linker removed
# Fuc(a1-2)Gal(b1-3)GlcNAc = molecular target: Fuc(a1-2)Gal(b1-3)GlcNAc
# Procedure, shortened: (§1)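 From the Consortium for Functional Glycomics database, 3228 arrays were curated, keeping only those whose protein sequence was available. Binding is given as a within-array Z-score averaged across arrays sharing a protein sequence and across linkers. Negative Z-scores can be read as non-binding.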
# [1] = molecular target: Fuc(a1-2)Gal(b1-4)[Fuc(a1-3)]GlcNAc(b1-3)Gal(b1-4)[Fuc(a1-3)]GlcNAc
# Procedure, shortened: as §1
# [2] = molecular target: Fuc(a1-3)[Gal(b1-4)]GlcNAc(b1-3)Gal(b1-3)[Fuc(a1-4)]GlcNAc
# Procedure, shortened: as §1
# [3] = molecular target: Fuc(a1-3)[Gal3S(b1-4)]Glc6S
# Procedure, shortened: as §1
# Gal(b1-3)GalNAc = molecular target: Gal(b1-3)GalNAc
# Procedure, shortened: as §1
# [4] = molecular target: Gal(b1-4)GlcNAc(b1-2)Man(a1-3)[Gal(b1-4)GlcNAc(b1-2)Man(a1-6)]Man(b1-4)GlcNAc(b1-4)GlcNAc
# Procedure, shortened: as §1
# [5] = molecular target: Gal(b1-4)GlcNAc(b1-3)Gal(b1-4)[Fuc(a1-3)]GlcNAc(b1-3)Gal(b1-4)[Fuc(a1-3)]GlcNAc
# Procedure, shortened: as §1
# [6] = molecular target: Gal(b1-4)GlcNAc(b1-3)[GlcNAc(b1-6)]Gal(b1-4)GlcNAc
# Procedure, shortened: as §1
# [7] = molecular target: Gal(b1-4)GlcNAc(b1-6)[Gal(b1-3)]GalNAc
# Procedure, shortened: as §1
# [8] = molecular target: Gal3S(b1-4)[Fuc(a1-3)]Glc
# Procedure, shortened: as §1
# Gal4S6S(b1-4)GlcNAc = molecular target: Gal4S6S(b1-4)GlcNAc
# Procedure, shortened: as §1
# Glc(a1-6)Glc(a1-6)Glc = molecular target: Glc(a1-6)Glc(a1-6)Glc
# Procedure, shortened: as §1
# GlcA(b1-6)Gal = molecular target: GlcA(b1-6)Gal
# Procedure, shortened: as §1
# [9] = molecular target: Man(a1-2)Man(a1-3)[Man(a1-2)Man(a1-6)]Man(a1-6)[Man(a1-2)Man(a1-2)Man(a1-3)]Man
# Procedure, shortened: as §1
# [10] = molecular target: Man(a1-2)Man(a1-6)[Man(a1-3)]Man(a1-6)[Man(a1-2)Man(a1-2)Man(a1-3)]Man(b1-4)GlcNAc(b1-4)GlcNAc
# Procedure, shortened: as §1
# Man(a1-3)[Man(a1-6)]Man = molecular target: Man(a1-3)[Man(a1-6)]Man
# Procedure, shortened: as §1
# [11] = molecular target: Neu5Ac(a2-3)Gal(b1-3)GalNAc(b1-4)[Neu5Ac(a2-3)]Gal(b1-4)Glc
# Procedure, shortened: as §1
# [12] = molecular target: Neu5Ac(a2-3)Gal(b1-4)GlcNAc(b1-3)Gal(b1-3)GlcNAc
# Procedure, shortened: as §1
# [13] = molecular target: Neu5Ac(a2-3)Gal(b1-4)[Fuc(a1-3)]GlcNAc(b1-3)Gal
# Procedure, shortened: as §1
# [14] = molecular target: Neu5Ac(a2-3)[GalNAc(b1-4)]Gal(b1-4)Glc
# Procedure, shortened: as §1
# [15] = molecular target: Neu5Ac(a2-6)Gal(b1-4)GlcNAc(b1-2)Man(a1-3)[GlcNAc(b1-2)Man(a1-6)]Man(b1-4)GlcNAc(b1-4)GlcNAc
# Procedure, shortened: as §1
# [16] = molecular target: Neu5Ac(a2-6)GalNAc(b1-4)GlcNAc
# Procedure, shortened: as §1
# [17] = molecular target: Fuc(a1-2)Gal(b1-3)GlcNAc(b1-3)Gal(b1-4)Glc
# Procedure, shortened: as §1
# [18] = molecular target: Fuc(a1-2)Gal(b1-3)[Fuc(a1-4)]GlcNAc
# Procedure, shortened: as §1
# [19] = molecular target: Fuc(a1-2)Gal(b1-4)GlcNAc(b1-2)Man(a1-3)[Fuc(a1-2)Gal(b1-4)GlcNAc(b1-2)Man(a1-6)]Man(b1-4)GlcNAc(b1-4)GlcNAc
# Procedure, shortened: as §1
# [20] = molecular target: Fuc(a1-2)Gal(b1-4)[Fuc(a1-3)]GlcNAc
# Procedure, shortened: as §1
# [21] = molecular target: Fuc(a1-2)[GalNAc(a1-3)]Gal(b1-3)GlcNAc
# Procedure, shortened: as §1
# [22] = molecular target: Gal(a1-3)Gal(b1-3)[Fuc(a1-4)]GlcNAc(b1-2)Man(a1-3)[Gal(a1-3)Gal(b1-3)[Fuc(a1-4)]GlcNAc(b1-2)Man(a1-6)]Man(b1-4)GlcNAc(b1-4)GlcNAc
# Procedure, shortened: as §1
# [23] = molecular target: Gal(a1-3)Gal(b1-4)[Fuc(a1-3)]GlcNAc
# Procedure, shortened: as §1
# [24] = molecular target: Gal(a1-4)Gal(b1-4)GlcNAc(b1-2)Man(a1-3)[Gal(a1-4)Gal(b1-4)GlcNAc(b1-2)Man(a1-6)]Man(b1-4)GlcNAc(b1-4)GlcNAc
# Procedure, shortened: as §1
# Gal(b1-2)Gal = molecular target: Gal(b1-2)Gal
# Procedure, shortened: as §1
# [25] = molecular target: Gal(b1-3)GalNAc(b1-4)[Neu5Ac(a2-3)]Gal(b1-4)Glc
# Procedure, shortened: as §1
# [26] = molecular target: Gal(b1-3)GlcNAc(b1-3)Gal(b1-4)Glc
# Procedure, shortened: as §1
# [27] = molecular target: Gal(b1-3)GlcNAc(b1-3)Gal(b1-4)[Fuc(a1-3)]GlcNAc(b1-6)[Gal(b1-3)GlcNAc(b1-3)]Gal(b1-4)Glc
# Procedure, shortened: as §1
# [28] = molecular target: Gal(b1-3)[Fuc(a1-4)]GlcNAc
# Procedure, shortened: as §1
# [29] = molecular target: Gal(b1-3)[Fuc(a1-4)]GlcNAc(b1-2)Man(a1-3)[Gal(b1-3)[Fuc(a1-4)]GlcNAc(b1-2)Man(a1-6)]Man(b1-4)GlcNAc(b1-4)GlcNAc
# Procedure, shortened: as §1
# [30] = molecular target: Gal(b1-3)[Fuc(a1-4)]GlcNAc(b1-2)Man(a1-3)[Gal(b1-3)[Fuc(a1-4)]GlcNAc(b1-2)Man(a1-6)]Man(b1-4)GlcNAc(b1-4)[Fuc(a1-6)]GlcNAc
# Procedure, shortened: as §1
# [31] = molecular target: GalNAc(b1-4)GlcNAc(b1-2)Man(a1-3)[GalNAc(b1-4)GlcNAc(b1-2)Man(a1-6)]Man(b1-4)GlcNAc(b1-4)GlcNAc
# Procedure, shortened: as §1
# [32] = molecular target: GlcNAc(b1-3)Gal(b1-4)GlcNAc(b1-3)Gal(b1-4)GlcNAc
# Procedure, shortened: as §1
# Kdn(a2-3)Gal(b1-4)Glc = molecular target: Kdn(a2-3)Gal(b1-4)Glc
# Procedure, shortened: as §1
# [33] = molecular target: Man(a1-2)Man(a1-2)Man(a1-6)[Man(a1-3)]Man
# Procedure, shortened: as §1
# [34] = molecular target: Neu5Ac(a2-3)Gal(b1-3)GlcNAc6S
# Procedure, shortened: as §1
# [35] = molecular target: Neu5Ac(a2-3)Gal(b1-3)[Fuc(a1-4)]GlcNAc(b1-3)Gal(b1-4)[Fuc(a1-3)]GlcNAc
# Procedure, shortened: as §1
# [36] = molecular target: Neu5Ac(a2-3)Gal(b1-4)GlcNAc(b1-3)Gal(b1-4)GlcNAc
# Procedure, shortened: as §1
# [37] = molecular target: Neu5Ac(a2-6)Gal(b1-4)GlcNAc(b1-3)Gal(b1-4)GlcNAc(b1-3)Gal(b1-4)GlcNAc
# Procedure, shortened: as §1
# Neu5Ac(a2-6)GalNAc = molecular target: Neu5Ac(a2-6)GalNAc
# Procedure, shortened: as §1
# [38] = molecular target: Neu5Ac9Ac(a2-3)Gal(b1-4)GlcNAc
# Procedure, shortened: as §1
binder,measurement,setting,value
"RfpB (Mycobacterium tuberculosum), O05594 (protein) MAAGLVTASMSLSTAVAHAGPSPNWDAVAQCESGGNWAANTGNGKYGGLQFKPATWAAFGGVGNPAAASREQQIAVANRVLAEQGLDAWPTCGAASGLPIALWSKPAQGIKHAGPSPNWDAVAQCESGGNWAANTGNGKYGGLQFKPATWAAFGGVGNPAAASREQQIAVANRVLAEQGLDAWPTCGA",glycan array binding signal (z-score),Fuc(a1-2)Gal(b1-3)GlcNAc,0.352
same,glycan array binding signal (z-score),[1],-0.487
same,glycan array binding signal (z-score),[2],-0.065
same,glycan array binding signal (z-score),[3],2.53
same,glycan array binding signal (z-score),Gal(b1-3)GalNAc,-0.202
same,glycan array binding signal (z-score),[4],-0.1
same,glycan array binding signal (z-score),[5],9.72
same,glycan array binding signal (z-score),[6],2.74
same,glycan array binding signal (z-score),[7],-0.262
same,glycan array binding signal (z-score),[8],-0.568
same,glycan array binding signal (z-score),Gal4S6S(b1-4)GlcNAc,0.03
same,glycan array binding signal (z-score),Glc(a1-6)Glc(a1-6)Glc,-0.239
same,glycan array binding signal (z-score),GlcA(b1-6)Gal,-0.284
same,glycan array binding signal (z-score),[9],-0.097
same,glycan array binding signal (z-score),[10],-0.426
same,glycan array binding signal (z-score),Man(a1-3)[Man(a1-6)]Man,9.95
same,glycan array binding signal (z-score),[11],4.02
same,glycan array binding signal (z-score),[12],-0.23
same,glycan array binding signal (z-score),[13],-0.07
same,glycan array binding signal (z-score),[14],-0.524
same,glycan array binding signal (z-score),[15],-0.499
same,glycan array binding signal (z-score),[16],-0.639
"SLP (Clostridium difficile), Q183M8 (protein) MATTGTQGYTVVKNDWKKAVKQLQDGLKDNSIGKITVSFNDGVVGEVAPKSANKKADRDAAAEKLYNLVNTQLDKLGDGDYVDFSVDYNLENKIITNQADAEAIVTKLNSLNEKTLIDIATKDTFGMVSKTQDSEGKNVAATKALKVKDVATFGLKSGGSEDTGYVVEMKAGAVEDKYGKVGDSTAGIAINLPSTGLEYAGKGTTIDFNKTLKVDVTGGSTPSAVAVSGFVTKDDTDLAKSGTINVRVINAKEESIDIDASSYTSAENLAKRYVFDPDEISEAYKAIVALQNDGIESNLVQLVNGKYQVIFYPEGKRLETKSLEHHHHHH",glycan array binding signal (z-score),Fuc(a1-2)Gal(b1-3)GlcNAc,-0.17
same,glycan array binding signal (z-score),[17],3.53
same,glycan array binding signal (z-score),[18],-0.18
same,glycan array binding signal (z-score),[19],3.46
same,glycan array binding signal (z-score),[20],-0.174
same,glycan array binding signal (z-score),[21],-0.175
same,glycan array binding signal (z-score),[22],12.1
same,glycan array binding signal (z-score),[23],-0.186
same,glycan array binding signal (z-score),[24],0.537
same,glycan array binding signal (z-score),Gal(b1-2)Gal,-0.185
same,glycan array binding signal (z-score),[25],-0.141
same,glycan array binding signal (z-score),[26],3.65
same,glycan array binding signal (z-score),[27],-0.152
same,glycan array binding signal (z-score),[28],-0.182
same,glycan array binding signal (z-score),[29],7.99
same,glycan array binding signal (z-score),[30],5.55
same,glycan array binding signal (z-score),[4],-0.173
same,glycan array binding signal (z-score),[31],6.19
same,glycan array binding signal (z-score),[32],-0.209
same,glycan array binding signal (z-score),Kdn(a2-3)Gal(b1-4)Glc,-0.2
same,glycan array binding signal (z-score),[33],-0.17
same,glycan array binding signal (z-score),[34],-0.167
same,glycan array binding signal (z-score),[35],-0.057
same,glycan array binding signal (z-score),[36],-0.18
same,glycan array binding signal (z-score),[37],-0.187
same,glycan array binding signal (z-score),Neu5Ac(a2-6)GalNAc,-0.177
same,glycan array binding signal (z-score),[38],-0.188
